The compounds below were run on MDA-MB-231 (assay: relative cell viability, compound alone, vs DMSO (fraction of DMSO control); higher = less growth inhibition). Conditions: 72 h.
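Also: viability read out with the CCK-8 kit in 96-well plates, screening a set of 303 compounds acting on lipid metabolism targets.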

Compared with `Cc1cc(C)c(S(=O)(=O)N(CCc2cccc(Br)c2)Cc2ccc(-c3cccc(S(C)(=O)=O)c3)cc2)c(C)c1`, `O=C(O)c1ccnc(N2CC(O)(c3ccc(OCc4c(-c5c(Cl)cccc5Cl)noc4C4CC4)cc3Cl)C2)c1` [Cilofexor] is higher in relative cell viability: 0.862 for the first, 0.885 for the second.

Compared with `CCCCCCCCCCCCC/C=C/[C@@H](O)[C@@H](N)CO`, `NC(N)=N/N=C/c1cccc(Cl)c1Cl` [Raphin1 acetate] is higher in relative cell viability: 0.792 for the first, 0.822 for the second.
